Results from PubChem BioAssay.
The source made the active and inactive calls.

tested on: not listed separately; test: S. cerevisiae growth modulation with rapamycin, primary screen, strain BY4716, OD600, 96 h (AID 1091); details: higher = more signal, called active from +8 up or from −8 down; note: test concentration not given here

| Structure (SMILES) | z-score |
| --- | --- |
| C=C[C@@H](COC(C)=O)N(Cc1ccc([N+](=O)[O-])cc1)S(=O)(=O)c1ccc(Br)cc1 | 3.93 (inactive) |
| CC(C)N1C(=O)c2ccccc2[C@@H](C(=O)NCCCN(C)C)[C@@H]1c1ccc(CO)cc1 | -0.181 (inactive) |
| CC(C)c1ccc(NN2C(C(O)c3cccc(O)c3)C=CC3C(=O)N(c4ccccc4)C(=O)C32)cc1 (stereo not drawn) | 0.697 (inactive) |
| CCOC(=O)C[C@H]1[C@H](OC(=O)Cc2ccc3c(c2)OCO3)[C@@H](NC(=O)C2CCCCC2)c2cc(OCCCO)ccc2N1C(=O)Cc1ccc(OC)cc1 | -0.558 (inactive) |
| COCCOC(=O)N1C(=O)[C@@]2(c3cc(C#CCC(C(=O)OC)C(=O)OC)ccc31)[C@H](C(=O)N1CCN(c3ncccn3)CC1)[C@H]1C(=O)O[C@H](c3ccccc3)[C@H](c3ccccc3)N1[C@@H]2c1ccc(OCCO)cc1 | 5.21 (inactive) |
| COc1ccc(C#Cc2ccc3c(c2)[C@]2(C(=O)N3)[C@H](c3ccc(O)cc3)N3[C@H](c4ccccc4)[C@H](c4ccccc4)OC(=O)[C@H]3[C@@H]2C(=O)N2CCCCCCC2)cc1 | 1.15 (inactive) |
| O=C1OCC=C[C@H]2OC34C=CCN(c5ccc(Cl)cc5)C(=O)[C@H]3N(CCCCCCO)C(=O)[C@@H]4[C@@H]12 (stereo partly drawn) | -0.787 (inactive) |
| O=C1O[C@H](c2ccccc2)[C@H](c2ccccc2)N2[C@H]1[C@@H](C(=O)N1CCN(c3ncccn3)CC1)[C@]1(C(=O)Nc3ccccc31)[C@H]2c1ccc(OCCO)cc1 | 4.75 (inactive) |

molecular target: Torsin-1A-interacting protein 2 (Homo sapiens) (UniProt Q8NFQ8); test: LULL1 binders on small-molecule microarray, primary screen, cell lysate, human LULL1 lysate, 635/667 nm fluorescence (AID 1092); details: hLULL1 lysate binding, 635 nm fluorescence, higher = more signal;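 note: probe is lysate of COS7 cells overexpressing human LULL1; score merges per-feature 667 nm fluorescence with signal-to-noise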
Sequence (Q8NFQ8 whole entry, looked up): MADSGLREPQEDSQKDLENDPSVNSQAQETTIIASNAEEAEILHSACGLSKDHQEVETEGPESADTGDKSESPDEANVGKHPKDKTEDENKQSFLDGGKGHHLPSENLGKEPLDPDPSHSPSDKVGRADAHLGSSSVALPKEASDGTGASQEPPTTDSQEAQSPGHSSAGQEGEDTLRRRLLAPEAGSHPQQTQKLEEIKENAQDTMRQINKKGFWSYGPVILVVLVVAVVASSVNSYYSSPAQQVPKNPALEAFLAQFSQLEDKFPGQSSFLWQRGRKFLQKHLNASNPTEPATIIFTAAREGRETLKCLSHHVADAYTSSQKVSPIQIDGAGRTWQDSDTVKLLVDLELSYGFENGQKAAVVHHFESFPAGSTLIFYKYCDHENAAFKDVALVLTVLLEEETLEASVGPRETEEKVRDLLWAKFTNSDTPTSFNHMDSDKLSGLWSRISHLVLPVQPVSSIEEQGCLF

| Structure (SMILES) | composite z-score |
| --- | --- |
| CCCCCCc1nc(CCCc2cc3c(c(CCCCCC)n2)[Si](C(C)C)(C(C)C)OC3)cc2c1[Si](C(C)C)(C(C)C)OC2 | -0.134 |
| COc1cccc(C(=O)O[C@H]2CC[C@]3(C)C4=C(CCC3C2(C)C)[C@]2(C)CC[C@H]([C@H](C)CCCC(C)C)[C@@]2(C)CC4)c1 (stereo partly drawn) | 0.385 |
| O=C1N(CCS(=O)(=O)c2ccccc2)Cc2ccccc2C[C@]12N=C(c1ccc(OCCCO)cc1)O[C@@H]2c1ccccc1 | 3.45 |
| O=C1C2C=CC(C(O)c3cccs3)N(Nc3ccccc3F)C2C(=O)N1c1ccccc1 (stereo not drawn) | 3.17 |
| COc1ccc(NN2C(C(O)c3ccc(OC)c(OCc4ccccc4)c3)C=CC3C(=O)N(C4CCCCC4)C(=O)C32)cc1 (stereo not drawn) | 3.24 |
| CCOc1cc(C(O)C2C=CC3C(=O)N(c4ccccc4)C(=O)C3N2Nc2ccc([N+](=O)[O-])cc2)ccc1O (stereo not drawn) | 3.37 |
| COCCOC(=O)N1C(=O)[C@@]2(c3cc(C#CCNC(N)=O)ccc31)[C@H](C(=O)N1CCN(c3ncccn3)CC1)[C@H]1C(=O)O[C@H](c3ccccc3)[C@H](c3ccccc3)N1[C@@H]2c1ccccc1OCCO | 1.79 |
| C=CC[C@]1(C(=O)N2CCOCC2)N=C(c2ccc(OCCCO)cc2)O[C@H]1c1ccccc1 | 3.56 |
| CCOC(=O)C1=CC[C@@H](c2ccccc2)N(S(=O)(=O)c2ccc(C)cc2)[C@H]1C(=O)OCC | 1.14 |
| CC=CC(O)C1C=CC2C(=O)N(c3ccccc3)C(=O)C2N1Nc1ccc(C(C)C)cc1 (stereo not drawn) | 3.13 |
| O=C1OCCC=C[C@H]2OC34C=CCN(c5ccc6ccccc6c5)C(=O)[C@H]3N(CCCCCO)C(=O)[C@@H]4C12 (stereo partly drawn) | 2.42 |
| CCOC(=O)C[C@H]1[C@H](OC(=O)c2ccc(C(=O)c3ccccc3)cc2)[C@@H](NC(=O)C2CCCCC2)c2cc(OCCCO)ccc2N1C(=O)c1ccccc1 | 2.04 |
| [N-]=[N+]=Nc1ccccc1[C@@H]1OC(c2ccc(OCCCO)cc2)=N[C@]1(CCS(=O)(=O)c1ccccc1)C(=O)N1CCOCC1 | 3.59 |
| NC(=O)NCC#Cc1ccc2c(c1)[C@]1(C(=O)N2)[C@H](C(=O)N2CCCCCCC2)[C@H]2C(=O)O[C@H](c3ccccc3)[C@H](c3ccccc3)N2[C@@H]1c1ccc(OCCO)cc1 | 2.06 |
| O=C(NCc1ccccc1)[C@]1(CCS(=O)(=O)c2ccccc2)N=C(c2ccc(OCCCO)cc2)O[C@@H]1c1ccccc1 | 1.78 |
| C=C(C(=O)CC[C@H](OC(C)=O)c1ccc(OCCO)cc1)C(C)C | 0.739 |
| CCCCCN1CC=CC23O[C@@H]4/C=C\CCC(C)OC(=O)C4[C@H]2C(=O)N(CCCCCO)[C@@H]3C1=O (stereo partly drawn) | -1.94 |
| O=C1[C@]2(CO)C=C(Br)[C@@H](C[C@@H]2c2ccccc2)[C@@]12CO2 | -0.556 |

| Structure (SMILES) | composite z-score |
| --- | --- |
| CC(C)C(O)C1C=CC2C(=O)N(c3ccccc3)C(=O)C2N1Nc1ccc(C#N)cc1 (stereo not drawn) | 3.17 |
| O=C(CS)NCCCCCCNC(=O)[C@H]1C[C@H]2C(=O)N3CCC[C@H]3C(=O)N2[C@H]1c1cccc(OCCO)c1 | 3.05 |
| COCC(=C=CC[C@H](O)c1ccc(OCCO)cc1)C[C@H](O)c1cc(Cl)cc(Cl)c1O | -1.22 |
| CN1CCC(CCCO)=CC1c1ccc(CN2CCCC2)cc1 (stereo not drawn) | 2.18 |
| COCCOC(=O)N1C(=O)[C@@]2(c3cc(C#CCC(C(=O)OC)C(=O)OC)ccc31)[C@H](c1ccccc1OCCO)N1[C@H](c3ccccc3)[C@H](c3ccccc3)OC(=O)[C@H]1[C@@H]2C(=O)N1CCc2cc(OC)c(OC)cc2C1 | 2.42 |
| COc1ccc(CCNC(=O)[C@@]2(c3ccc([N+](=O)[O-])cc3)CC(=O)N(CC34CC5CC(CC(C5)C3)C4)[C@@H]2c2ccc(CO)cc2)cc1 | 2.11 |
| Cc1ccccc1C(O)C1C=CC2C(=O)N(C)C(=O)C2N1Nc1ccccc1 (stereo not drawn) | 2.98 |
| O=C1c2ccccc2[C@@]2(Cc3ccccc3N(Cc3ccccc3)C2=O)[C@H](c2ccc(CO)cc2)N1C1CCCCC1 | 0.525 |
| O=C1O[C@H](c2ccccc2)[C@H](c2ccccc2)N2[C@H]1[C@@H](C(=O)Nc1nc3ccccc3s1)[C@]1(C(=O)Nc3ccccc31)[C@H]2c1ccc(O)cc1 | 2.74 |
| C=C[C@@H](COC(C)=O)N(Cc1ccc([N+](=O)[O-])cc1)S(=O)(=O)c1ccc(Br)cc1 | 1.25 |
| CC(C)N1C(=O)c2ccccc2[C@@H](C(=O)NCCCN(C)C)[C@@H]1c1ccc(CO)cc1 | 1.3 |
| CC(C)c1ccc(NN2C(C(O)c3cccc(O)c3)C=CC3C(=O)N(c4ccccc4)C(=O)C32)cc1 (stereo not drawn) | 3.62 |
| CCOC(=O)C[C@H]1[C@H](OC(=O)Cc2ccc3c(c2)OCO3)[C@@H](NC(=O)C2CCCCC2)c2cc(OCCCO)ccc2N1C(=O)Cc1ccc(OC)cc1 | 1.89 |
| COCCOC(=O)N1C(=O)[C@@]2(c3cc(C#CCC(C(=O)OC)C(=O)OC)ccc31)[C@H](C(=O)N1CCN(c3ncccn3)CC1)[C@H]1C(=O)O[C@H](c3ccccc3)[C@H](c3ccccc3)N1[C@@H]2c1ccc(OCCO)cc1 | 2.26 |
| COc1ccc(C#Cc2ccc3c(c2)[C@]2(C(=O)N3)[C@H](c3ccc(O)cc3)N3[C@H](c4ccccc4)[C@H](c4ccccc4)OC(=O)[C@H]3[C@@H]2C(=O)N2CCCCCCC2)cc1 | 4.08 |
| O=C1OCC=C[C@H]2OC34C=CCN(c5ccc(Cl)cc5)C(=O)[C@H]3N(CCCCCCO)C(=O)[C@@H]4[C@@H]12 (stereo partly drawn) | 1.92 |
| O=C1O[C@H](c2ccccc2)[C@H](c2ccccc2)N2[C@H]1[C@@H](C(=O)N1CCN(c3ncccn3)CC1)[C@]1(C(=O)Nc3ccccc31)[C@H]2c1ccc(OCCO)cc1 | 2.35 |
